Drawing on PubChem BioAssay (NCATS), this text covers Potency, Z-AUC and redox activity (% of DA3003) for 11 molecules.

A short description of experiment [1]: Primary redox qHTS assay for identification of artifact compounds. (AID 1845223).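 Also: 0% = DMSO and 100% = reference compound.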 Put shortly:
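Redox-cycling detection via DTT (250 uM final) oxidation coupled to Amplex Red (25 uM)/HRP (250 mU/mL) in HBSS. 15 min preincubation plus 30 min after DTT, room temperature. Ex/Em 525/598 nm; 4-parameter Hill fit against DMSO and 10 uM DA3003.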
In general terms: qHTS replaces the single test concentration by a dilution series.

Experiment [2] in a line: qHTS drug screen for cell cycle checkpoint inhibitors in PARPi-resistant BRCA-mutant ovarian cancer cell lines. (AID 1963452; calls by dose curve). Particulars: PEO1/OlaR viability, CellTiter-Glo luminescence, 96 h, stronger effect = lower value. Put shortly:
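PEO1, PEO4 and PEO1/OlaR ovarian cancer cells, 600 per well, exposed 96 h at 37C to a dilution series. Viability read by CellTiter-Glo luminescence, normalized to DMSO and empty wells; activity summarized as Z-AUC.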

Setting [3] is: measured here: PEO1 parental Z-AUC.

The structures appear in SMILES notation. Inconclusive results are not listed. Calls of active or inactive are those of the source. Unless noted, calls follow the shape of the dose curve; as a rule, active = well fitted activation curve with a large enough effect; inconclusive = small, poorly fitted or top-dose-only effect; inactive = flat fitted curve, though single readings scatter.

Take `CCCc1cc(C)[nH]c(=O)c1CNC(=O)c1cc(-c2ccc(N3CCN(C(C)C)CC3)nc2)cc2c1cnn2C(C)C`: in experiment [1], the Potency result is “inactive”. Besides, the Z-AUC was 0.233 (inactive) in experiment [2], 0.123 in experiment [2] (setting [3]) and 0.0189 in experiment [2] (measured here: PEO4 Z-AUC).

Regarding `Fc1ccc(-c2nc(-c3ccccc3F)[nH]c2-c2ccncc2)cc1`, the Potency result in experiment [1] is “inactive”. Besides, the Z-AUC in experiment [2] is 0.595 (inactive); in experiment [2] (setting [3]) it was -0.0932; in experiment [2] (measured here: PEO4 Z-AUC), 0.278.

Regarding `Cc1[nH]c2ccc(F)cc2c1-c1nc2c3cccnc3c3ncccc3c2[nH]1`, the Potency entry in experiment [1] was “inactive”. In addition, the results for the Z-AUC in experiment [2], in experiment [2] (setting [3]) and in experiment [2] (measured here: PEO4 Z-AUC) were -1.49 (inactive), -0.715 and -1.31, respectively.

For the molecule `C=CC(=O)Nc1cccc(Nc2nc(Nc3ccc(NC4CN(CCF)C4)cc3OC)ncc2C(F)(F)F)c1`, the Potency entry in experiment [1] is “inactive”. The Z-AUC in experiment [2] was 0.83 (inactive); in experiment [2] (setting [3]), 0.499; in experiment [2] (measured here: PEO4 Z-AUC), 0.584.

For the molecule `CC#C[C@@H](CC(=O)O)c1ccc(OCc2cccc(-c3ccc(C(F)(F)F)cc3)c2)cc1`, the Potency entry in experiment [1] was “inactive”. Besides, the Z-AUC in experiment [2] was 0.0821 (inactive); in experiment [2] (setting [3]), 0.579; in experiment [2] (measured here: PEO4 Z-AUC), 0.882.

Take `C=CC(=O)Nc1ccc2ncnc(Nc3cccc(Br)c3)c2c1`: in experiment [1], the Potency result is “inactive”. The Z-AUC in experiment [2] is -0.896 (inactive); in experiment [2] (setting [3]), -1.05; in experiment [2] (measured here: PEO4 Z-AUC) it was -0.968.

With `O=C(NC[C@H](O)CN1CCc2ccccc2C1)c1ccnc(NC2CCC2)c1`, the Potency result in experiment [1] was “inactive”. Besides, the results for the Z-AUC in experiment [2], in experiment [2] (setting [3]) and in experiment [2] (measured here: PEO4 Z-AUC) were -0.571 (inactive), -0.416 and -0.212, respectively.

Regarding `O=C(Nc1ccc2[nH]nc(-c3ccncc3)c2c1)[C@@H]1CCN(CC(=O)N2CCN(c3ccc(-c4ncccn4)cc3)CC2)C1`, the Potency result in experiment [1] was “inactive”. Moreover, the results for the Z-AUC in experiment [2], in experiment [2] (setting [3]) and in experiment [2] (measured here: PEO4 Z-AUC) were -0.198 (inactive), -1.04 and -0.706, respectively.

`N#Cc1ccc(COC[C@H]2O[C@@H](n3c(NCc4ccc(Cl)c(Cl)c4)nc4c(N)ncnc43)[C@H](O)[C@@H]2O)cc1`: the Potency entry in experiment [1] was “inactive”. For the same molecule, the Z-AUC in experiment [2] is -0.735 (inactive); in experiment [2] (setting [3]) it was -0.265; in experiment [2] (measured here: PEO4 Z-AUC), 0.0878.

Consider `CC(C)NC(=O)N1CC[C@H](N=C2Nc3cc(F)ccc3N(CC(F)F)c3ccc(Cl)cc32)C1`, for which the redox activity (% of DA3003) in experiment [1] was 12.5% [at 11.5 µM] (inactive). Moreover, the Z-AUC was -0.974 (inactive) in experiment [2], -0.755 in experiment [2] (setting [3]) and -0.602 in experiment [2] (measured here: PEO4 Z-AUC).

Turning to `Cc1sc2c(c1C)C(c1ccc(Cl)cc1)=N[C@@H](CC(=O)Nc1ccc(OCCOCCOCCOCCNc3cccc4c3C(=O)N(C3CCC(=O)NC3=O)C4=O)cc1)c1nnc(C)n1-2` (some centres undefined), the Potency result in experiment [1] is “inactive”. Further, the Z-AUC in experiment [2] is -1.58 (inactive); in experiment [2] (setting [3]), -2.13; in experiment [2] (measured here: PEO4 Z-AUC), -1.49.
